Assay outcomes deposited in PubChem BioAssay by National Center for Advancing Translational Sciences (NCATS).
Most compounds without a hit are left out; they make up all but 2.9% or so of the library.
Nrf2 activator = Nrf2 pathway activation | AREc32 ARE-luciferase reporter (MCF7-derived line), luminescence, 24 h | Potency, µM (series often up to 46.1 µM), usual class: activators | AID 624171 | 410,000 compounds, 0.31% hits; further: nearly all actives have a fitted effect of over 65% in size
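ARE activation measured as luciferase luminescence (Steady-Glo, 30 min RT) in AREc32_Fluc cells after 24 hr compound exposure at 37 deg C, 5% CO2; cells seeded overnight at 1000/well in OPTI-MEM, 5% FBS.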
Nrf2 inh = inhibitors of Nrf2 signaling | A549 ARE-Fluc reporter, luciferase luminescence, 18-24 h | Potency, µM (doses to about 46 µM), usual class: inhibitors | 360,000 compounds, 2.1% hits; further: nearly all actives have a fitted effect of over 60% in size
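In this cell-based qHTS, ARE-driven firefly luciferase in A549 cells reports Nrf2 activity; the luminescent signal after BugLite lysis is the measured value, with a prior CellTiter-Fluor read for cell health.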
ATXN viability = cell viability loss in ATXN counter-screen | S2 cells (HEK-293 line with an ATXN2-luciferase reporter) viability, CellTiter-Fluor protease fluorescence, 24 h | Potency, µM (series often up to 56.7 µM), hits mostly cytotoxic | 400,000 compounds, 0.49% hits | AID 651635; further: nearly all actives have a fitted effect of over 40% in size
ATXN2 expr inh = inhibitors of ATXN2 expression. Potency, µM (highest dose often 57 µM), hits mostly inhibitors. 360,000 compounds, 0.72% hits. AID 1745845. HEK-293 ATXN2-luciferase reporter, luminescence, 24 h; further: nearly all actives have a fitted effect of over 55% in size
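qHTS (up to 57 uM final) was run with 24 h compound exposure of reporter cells at 37 °C. Each well was multiplexed: SteadyGlo luminescence measured ATXN2-luciferase expression after a fluorogenic Gly-Phe-AFC viability readout (25 uM final).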
A549 tox = counter-screen for Nrf2 inhibitors: cytotoxicity in A549 cells | A549 ARE-Fluc cells, CellTiter-Fluor viability, 18-24 h | Potency, µM (highest dose often 46 µM), most hits filed as inhibitors | 390,000 compounds, 0.16% hits
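A549 ARE-Fluc cells in 5% FBS OPTI-MEM, 5000 cells/well, rested 2 h then exposed to compounds in concentration-response for 18-24 h at 37 °C. Viability by CellTiter-Fluor fluorescence (Ex 405/Em 525) after 30 min; luciferase luminescence (BugLite, 15 min, RT) read afterwards.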
Hits are given with their value; - = inactive; ? = inconclusive; . = not tested or not shown; ! = not confirmed by another sample; [ ] = another dose, or the depositor's remark. The call rests on the fitted dose curve; in most records, active means well fitted curve in the direction sought with a large enough effect; inconclusive means small, poorly fitted or top-dose-only effect, or another doubt; inactive means no such curve, though single readings can be large; an effect the other way counts as inactive or inconclusive.

SMILES | Nrf2 activator | Nrf2 inh | ATXN viability | ATXN2 expr inh | A549 tox
COc1ccc2[nH]c3c(c2c1)CCN1C(=O)C(CC(=O)NCCC2=CCCCC2)C[C@H](C(=O)N(C(C)C)C(C)C)[C@@]31C (stereo partly specified) | - | ? | ? | ? | ?
Cc1ccc(Cn2c(SCc3ccc(C(=O)NC4CCCCC4)cc3)nc3ccncc32)cc1 | - | 21µM | ? | ? | -
CCc1ccc(NC(=O)Cn2c(=O)n(Cc3ccc4c(c3)OCO4)c(=O)c3oc4ccccc4c32)cc1 | - | - | . | . | -
CC1CCN(S(=O)(=O)c2ccc3c(c2)N(CC(=O)NCCc2ccc(Cl)cc2)C(=O)CO3)CC1 | - | - | 28µM | ? | -
CCCCC(O)C(=O)Nc1cc(C(F)(F)F)ccc1Cl (stereo unspecified) | . | - | . | . | -
Cc1noc(C)c1S(=O)(=O)N(C)C[C@H]1Oc2c(NC(=O)Nc3ccc(C(F)(F)F)cc3)cccc2C(=O)N([C@H](C)CO)C[C@@H]1C | - | 20.6µM | ? | ? | -
N=c1c2c(n(Cc3ccc(F)cc3)c3c1CCC3)CCC2 | - | ? | - | - | -[1.84 µM]
Cn1nnnc1Sc1ncnc2scc(-c3ccc4ccccc4c3)c12 | . | - | . | . | ?
Cc1c(Cl)cccc1NC(c1ccc(F)cc1)c1nnc(-c2ccccc2)o1 (stereo unspecified) | - | ? | - | - | -
c1ccc(CNc2nc(-c3ccccc3)nc3ccccc23)cc1 | -[9.22 µM] | ? | - | - | -
CCOC(=O)c1c(C)n(-c2ccccc2)c2ccc(OC(=O)COc3ccc(Cl)cc3)cc12 | - | - | - | - | -
CN(C)c1ccc(C=c2c3ccccc3n3c2c2c([n+]3C)CCCC2)cc1 | - | 6.5µM | 22µM | 8.9µM | 21µM
COc1cc(-c2ccc3ncnc(NCc4cccs4)c3c2)cc(OC)c1OC | . | - | . | . | -
O=C(NNC(=O)c1ccccc1[N+](=O)[O-])c1ccc(NS(=O)(=O)c2cccs2)cc1 | - | - | - | - | -
O=C(/C=C/Nc1ccc(F)cc1)c1cccs1 | 6.31µM | ? | - | - | -
CCOC(=O)c1cn(CC)c2cc(Cl)c([N+](=O)[O-])cc2c1=O | - | - | - | - | -
C[C@@H]1CN([C@H](C)CO)C(=O)c2cc(NC(=O)Cc3ccccc3)ccc2O[C@H]1CN(C)Cc1ccc(Oc2ccccc2)cc1 | - | ? | ? | ? | -
Cc1ccc(C)c(Nc2nc3nonc3nc2Nc2cccc(C)c2C)c1 | - | 5.8µM | . | ? | ?
COc1ccc(CCNC(=O)c2cc3sc(Cl)cc3n2C)cc1OC | - | 26µM | - | ? | -
CC(C)(C)OC(=O)COc1cc(OCC(=O)OC(C)(C)C)c2c(=O)cc(-c3ccccc3)oc2c1 | - | 23µM | 20µM | 20µM | 16µM
COc1ccc(F)c(F)c1C(=O)c1cnc(NC2CCN(S(C)(=O)=O)CC2)nc1N | . | . | . | 2.7µM | .
COc1ccc(CN(C)C[C@@H]2OCCCC[C@H](C)Oc3ccc(NC(=O)Cc4ccccc4)cc3C(=O)N([C@@H](C)CO)C[C@@H]2C)cc1 | - | . | ? | - | .
CCn1nc(C)c(CN2CCC3(CCC(CNC(=O)c4ccccc4)O3)CC2)c1C (stereo unspecified) | . | . | - | . | .
CCc1ccccc1NC(=O)Cn1cc(S(=O)(=O)N2CCCC2)c(S(=O)(=O)N2CCCC2)c1 | - | - | - | - | -
CC(=O)NC(c1cccc([N+](=O)[O-])c1)c1ccc2cccnc2c1O (stereo unspecified) | - | ? | ? | 3.16µM | -
SMILES | Nrf2 activator | Nrf2 inh | ATXN viability | ATXN2 expr inh | A549 tox
C/C(=N\NC(=O)CCCNc1ccccc1)c1ccncc1 | - | - | - | - | -
Cc1ccccc1-c1nc(C(=O)NCC2CCCO2)cc2c1[nH]c1ccccc12 (stereo unspecified) | - | 23µM | ? | ? | -
CCCc1nc2ccccc2c(C(=O)OCC(=O)Nc2ccc(S(=O)(=O)N3CCOCC3)cc2)c1CC | - | 23µM | ? | ? | ?
COc1cccc(N2C(=O)N(CC(=O)NCc3cccc(OC)c3OC)c3ccccc3S2(=O)=O)c1 | - | . | - | - | -
OC(COC(c1ccc(Cl)cc1)c1ccc(Cl)cc1)CN1CCc2ccccc2C1 (stereo unspecified) | - | - | . | 28.2µM | -
COc1ccc(NC(=O)CSc2nc3ccccc3nc2N2CCOCC2)c(OC)c1 | - | ? | 4.5µM! | - | -
CCCc1nc2c(=O)n(C)c(=O)nc-2n(C)n1 | - | 23µM | . | 4.2µM | 6.5µM
N#Cc1ccsc1NC(=O)CSc1ncn[nH]1 | - | - | - | - | -[1.84 µM]
COc1nc(N(C)S(=O)(=O)c2ccc(C)cc2)nc(C)c1Br | - | 4.1µM | - | . | -
O=C1CC(C(=O)Nc2ccc(F)cc2)S/C(=N\N=C\c2ccco2)N1 (stereo unspecified) | 11µM | - | - | - | -
CCOc1ccc(C2c3c(oc4ccc(C)cc4c3=O)C(=O)N2Cc2ccc3c(c2)OCO3)cc1OC (stereo unspecified) | - | - | - | - | -
COc1ccccc1N1CCN(C(=O)CCc2nnc3n(C)c(=O)c4sccc4n23)CC1 | - | - | - | - | -
CCCC(=O)NC(=S)Nc1cccc(NC(=O)c2ccccc2)c1 | - | ? | - | - | -
Cn1nnnc1Sc1ncnc2scc(-c3ccc(-c4ccccc4)cc3)c12 | ? | - | ? | ? | -
Cc1csc(NC(=O)c2sc3nc4c(c(C(F)(F)F)c3c2N)CCC4)n1 | . | . | . | 0.0968µM | .
O=S(=O)(c1ccccc1)N1CCN(c2ccnc3cc(Cl)ccc23)CC1 | - | 23µM | ? | 13µM | -
c1ccc(CNc2nc(N3CCOc4ccccc43)nc3c2CCCC3)cc1 | . | . | . | - | .
Cc1ccc(C)c(N2CCN(CCCNC(=O)c3cnn(-c4ccc(F)cc4)c3C3CCN(C(=O)OC(C)(C)C)CC3)CC2)c1 | - | ? | . | . | 18.4µM
COc1ccc(O)c(CN2CCOc3c(cc(-c4cccc(OC)n4)cc3OC)C2)c1 | . | . | - | . | .
Cn1c2c(c(=O)n(C)c1=O)C(C(F)(F)F)(C(F)(F)F)N=C(c1ccc(Cl)cc1)N2 | - | 2.3µM | ? | ? | 5.8µM
Cc1nnc(NC(=O)CSc2cn(CCNC(=O)c3ccccc3)c3ccccc23)s1 | - | - | . | - | -
COc1ccc(NC(=O)c2ccc(-c3ccc([N+](=O)[O-])cc3)o2)cc1 | - | - | - | - | -
O=C(CCN1CCc2ccccc2C1)c1ccc2c(c1)OCCO2 | - | - | - | - | .
O=C(NCCOc1ccccc1)c1ccc2c(c1)OCO2 | - | ? | - | 4.47µM | -[1.84 µM]
CCC(=O)N1CCc2cc(S(=O)(=O)CCC(=O)Nc3ccc(Cl)c(C(F)(F)F)c3)ccc21 | - | 21µM | ? | ? | -
COc1ccc(Cl)cc1S(=O)(=O)NCCCn1ccnc1 | - | - | - | - | -
